From PubChem BioAssay (NCATS)
Inconclusive results are not listed. A call without a number means that no potency is given here. Calls of active or inactive are those of the source. The call rests on the fitted dose curve; in most records, active means well fitted inhibition curve with a large enough effect; inconclusive means small, poorly fitted or top-dose-only effect; inactive means no such curve, though single readings can be large or run the other way.

Assay: qHTS assay for measurement of the activity of small molecule inhibitors on Zika virus induced Caspase-3 activity in human iPSC derived neural progenitor cells (hNPCs) (AID 1224857); further: nearly all actives have a fitted effect of over 65% in size
Details: hNPCs ZIKV-induced caspase-3/7, Caspase-Glo luminescence, 6 h; series mostly up to 45.7 µM
Excerpt: National Center for Advancing Translational Sciences [NCATS]
Johns Hopkins University School of Medicine
Increase in the Caspase-3 activity indicates an activation of apoptosis cell death pathway caused by Zika virus infection in certain types of neuronal cells including human neural progenitor cells (hNPCs), astrocytes, and astrocytoma cell line (SNB-19). This cell-based caspase-3 activity assay measures the increased caspase-3 activity in the human iPSC derived neural progenitor cells (hNPCs) after a 6-hour Zika virus infection with a luminescence readout. A decrease in the luminescence signal in this assay by small molecule treatment indicates an inhibitory effect of that small molecule on the Zika virus induced caspase-3 activity that may correlate with its effect on reduction of Zika virus caused cell death.
The medium for hNPCs consists of DMEM/F12, N2 supplement (ThermoFisher, Cat.# 17502048), NEAA (ThermoFisher, Cat. # 11140050), 2 ug/ml heparin, 2 uM cyclopamine, and B27 (ThermoFisher, Cat. # 17504044). A Caspase-Glo 3/7 assay kit (catalog number G8092; Promega, Madison, WI) was used to detect caspase-3 activity induced by Zika virus infection in human cells. The reagent mixture was reconstituted as described in the protocol from the manufacturer. Polystyrene tissue culture treated and PDL coated white plates were obtained from Greiner Bio-One (Monroe, NC). Cells were seeded in 384- or 1536-well assay plates and cultured at 37 C with 5% CO2 for 16 to 20 hours. The typical cell seeding density in the 1536-well plate assay is 350 cells/well in 3 ul medium for hNPCs in tissue culture treated plates. Compounds were added to cells and incubated for one hour before addition of ZIKV solution to cells (2 FFU/cell). After incubation at 37 C with 5% CO2 for 6 hours, the reagent mixture of Caspase-Glo 3/7 assay kit was added to each well, followed by incubation at room temperature for 30 minutes. The luminescence intensity of the assay plates was measured using a ViewLux plate reader (PerkinElmer). Data were normalized by using the cell-containing wells without ZIKV as a negative control (0% induction of caspase 3/7 activity) and wells containing ZIKV infected cells (Caspase-3 activity induced) as a positive control (100% induction of caspase 3 activity). The percentage inhibitions of the increased Caspase-3 activity by small molecule inhibitors were then calculated.
In the case of `Cc1nc(-c2ccc(-c3ccc(C(=O)N4CCc5cc6c(cc54)C4(CCN(C)CC4)CO6)cc3)c(C)c2)no1`, the Potency is reported as “inactive”.
For `CC(=O)N(C)c1cccc(-c2ccnc3c(C(=O)c4cccs4)cnn23)c1`, the Potency was “inactive”.
With `O=C(O)[C@@H]1CCN1` the Potency was “inactive”.
In the case of `CC(C)NC(C)Cc1ccc(I)cc1` (stereo not given), the Potency is reported as “inactive”.
In the case of `C[N+]1(C)C2CC(OC(=O)[C@H](CO)c3ccccc3)CC1C1OC12` (stereo not given in full), the Potency is reported as “inactive”.
In the case of `CC(C)N(CCNC(=O)CN1CCCC1=O)C(C)C`, the Potency is reported as “inactive”.
With `CNCCc1c[nH]c2ccc(O)cc12` the Potency was “inactive”.
For `CCN(CC)C(=O)c1ccc(C2=CC3(CCNCC3)Oc3cccc(O)c32)cc1`, the Potency was “inactive”.
With `CC(=Cc1csc(C)n1)[C@@H]1C[C@H]2O[C@@H]2CCC[C@H](C)[C@@H](O)[C@@H](C)C(=O)C(C)(C)[C@@H](O)CC(=O)O1` the Potency was “inactive”.
For `CC(C)(O)C(=O)Nc1ccc([N+](=O)[O-])c(C(F)(F)F)c1`, the Potency was “inactive”.
With `C[C@@]12OC(=O)[C@]1([C@@H](O)[C@@H]1C=CCCC1)NC(=O)[C@H]2CCCl` the Potency was “inactive”.
For `COc1ccc(C(c2ccc(OC)cc2)C(Cl)(Cl)Cl)cc1`, the Potency was “inactive”.
With `COC1=CC(C)=C[C@@H](C)[C@@H](O)[C@@H](C)CC(C)=CC=C[C@H](OC)[C@H]([C@@H](C)[C@@H](O)[C@H](C)[C@@]2(O)C[C@@H](O)[C@H](C)[C@@H](C(C)C)O2)OC1=O` the Potency was “inactive”.
For `O=C(O)COc1ccccc1`, the Potency was “inactive”.
In the case of `CCCN(CCC)c1c([N+](=O)[O-])cc(S(N)(=O)=O)cc1[N+](=O)[O-]`, the Potency is reported as “inactive”.
In the case of `Cc1c(C(=O)Nc2cccc(C(F)(F)F)c2)cc(-c2ccccc2)n1CCCN1CCOCC1`, the Potency is reported as “inactive”.
In the case of `O=S(=O)(O)C(F)(F)C(F)(F)C(F)(F)C(F)(F)C(F)(F)C(F)(F)C(F)(F)C(F)(F)F`, the Potency is reported as “inactive”.
In the case of `Nc1ccc(Cl)cc1`, the Potency is reported as “inactive”.
With `O=[N+]([O-])/N=C1\NCCN1Cc1ccc(Cl)nc1` the Potency was “inactive”.
In the case of `CCOP(=O)(OCC)C(C)NC(=O)N(CCCl)N=O` (stereo not given), the Potency is reported as “inactive”.
For `O=C(O)C(Cl)Cl`, the Potency was “inactive”.
With `CC(=O)OCC1=C(C(=O)O)N2C(=O)[C@@H](N)[C@@H]2SC1` the Potency was “inactive”.
For `Clc1ccccc1C(c1ccccc1)(c1ccccc1)n1cccn1`, the Potency was “inactive”.
With `O=C(Oc1ccc([N+](=O)[O-])cc1)N1CCC(C(O)(c2ccc3c(c2)OCO3)c2ccc3c(c2)OCO3)CC1` the Potency was “inactive”.
For `CN[C@@H]1Cc2cccc3[nH]c(=O)n(c23)C1`, the Potency was “inactive”.
For `CC(=O)NCCc1c[nH]c2ccccc12`, the Potency was “inactive”.
For `COC1=C[C@@H]2[C@@H]3Cc4ccc(OC)c(O)c4[C@]2(CCN3C)CC1=O`, the Potency was “inactive”.
In the case of `c1ccc(C2(c3ccccc3)CC2C2=NCCN2)cc1` (stereo not given), the Potency is reported as “inactive”.
With `COc1cc2cc(c1Cl)N(C)C(=O)C[C@H](OC(=O)C(C)C)[C@]1(C)O[C@H]1[C@H](C)[C@@H]1C[C@@](O)(NC(=O)O1)[C@H](OC)C=CC=C(C)C2` the Potency was “inactive”.
With `NC(N)=NOCCC(N)C(=O)O` (stereo not given) the Potency was “inactive”.
In the case of `Cc1[nH]nc2ccc(-c3cncc(OC[C@@H](N)Cc4c[nH]c5ccccc45)c3)cc12`, the Potency is reported as “inactive”.
With `CCCCCCCCc1ccc(O)cc1` the Potency was “inactive”.
In the case of `O=C(O)c1cc(Oc2ccc(C(F)(F)F)cc2Cl)ccc1[N+](=O)[O-]`, the Potency is reported as “inactive”.
With `O=C(O)COc1nc(Cl)c(Cl)cc1Cl` the Potency was “inactive”.
In the case of `O=S(=O)(F)Cc1ccccc1`, the Potency is reported as “inactive”.
In the case of `C[C@@H]1CC[C@H]2[C@@H](C)C(=O)O[C@@H]3O[C@@]4(C)CC[C@H]1[C@]32OO4`, the Potency is reported as “inactive”.
For `C[C@H]([C@H](O)CCC(C)(C)O)[C@H]1CC[C@@]2(O)C3=CC(=O)[C@@H]4C[C@@H](O)[C@@H](O)C[C@]4(C)[C@@H]3CC[C@]12C`, the Potency was “inactive”.
With `CCOC(=O)c1cncn1[C@H](C)c1ccccc1` the Potency was “inactive”.
In the case of `Fc1cc(Br)ccc1CBr`, the Potency is reported as “inactive”.
In the case of `CC1(N2CCC(n3c([C@@H]4CCCNC4)nc4ccccc43)CC2)CCCCCCC1`, the Potency is reported as “inactive”.
